Data on 4 compounds can be found in PubChem BioAssay.

Test [1] has as its system Wnt5a (protein binding on small-molecule microarray). Briefly: Wnt5a binders on small-molecule microarray, primary screen, biophysical, 635/667 nm fluorescence (AID 1142).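 Also: fluorescence read at 667 nm with signal to noise per printed feature.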 The conditions noted are these: 635 nm fluorescence, higher = more signal.
A short description of test [2]: cell viability in Huh7 cells, primary screen, cytotoxicity control for HCV replication inhibitor project, CellTiter-Glo luminescence, basal, 48 h (AID 1143).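 Also: Huh7 hepatoma cells carrying a hepatitis C replication reporter with no stimulus; test concentration not given here.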 The following applies: Huh7 HCV replicon, higher = more signal, called active from +8 up or from −8 down. (Cellular ATP, detected with luciferase, serves as a proxy for viable cell number.)
Test [3] in a line: P. aeruginosa biofilm formation inhibitors, primary screen, PAO1 strain, BacTiter-Glo luminescence, LB-PBS (AID 1144). The following applies: 12 h, higher = more signal.
Test [4] can be described thus: CREB reporter modulators without forskolin, primary screen, cell-based, PC12, CRE-LacZ reporter, unstimulated (AID 1145). The conditions noted are these: no forskolin, luminescence, 4.5 h, higher = more signal, called active from +8 up or from −8 down.
Test [5] can be described thus: CREB reporter modulators under forskolin, primary screen, cell-based, PC12, CRE-LacZ reporter, forskolin-stimulated (AID 1146).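 Also: PC12 cells with 6xCRE LacZ reporter stimulated by forskolin 10 µM; beta-galactosidase reporter signal reflecting CREB driven transcription.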 The conditions noted are these: luminescence, 4.5 h, higher = more signal, called active from +8 up or from −8 down.
For test [6], the target named is Streptavidin (Streptomyces avidinii) (UniProt P22629). Nature of the test: streptavidin binders on small-molecule microarray, primary screen, artefact control for SMM compound annotation, biophysical, 635/667 nm fluorescence (AID 1147).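 Also: signal reflects streptavidin binding to arrayed compounds as a control protein.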 The following applies: streptavidin binding, higher = more signal.
The nature of test [7]: small-molecule binders of probe aInhba, primary screen, biochemical, small-molecule microarray, 635/667 nm fluorescence (AID 1148).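 Also: score merges 667nm spot fluorescence with signal-to-noise for antibody binding to printed compounds.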 The following applies: higher = more signal.
In test [8] the target is Torsin-1A (Homo sapiens) (UniProt O14656). Briefly: torsin A binders from cell lysate, primary screen, small-molecule microarray, wild-type, 635/667 nm (AID 1149). The following applies: COS7 hTOR1A-WT lysate, 635 nm fluorescence, higher = more signal.
Test [9] has the same target. Nature of the test: small-molecule binders of mutant TOR1A in lysate, primary screen, cell lysate, small-molecule microarray, COS7 lysate, 635/667 nm fluorescence (AID 1150).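 Also: score pools 667 nm emission and signal to noise measuring lysate protein binding.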 The conditions noted are these: COS7 hTOR1A mutant lysate, 635 nm fluorescence, higher = more signal.
The subject of test [10] is Sonic hedgehog protein (Shh). Nature of the test: small-molecule binders of Shh protein, primary screen, biochemical, small-molecule microarray, 635/667 nm fluorescence (AID 1151).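 Also: Shh protein binding to compounds spotted on small-molecule microarray slides; score combines spot fluorescence intensity with signal-to-noise across triplicate slides.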 The following applies: small-molecule microarray binding, 635 nm fluorescence; higher = more signal.
Test [11] in a line: E. coli DRC41 culture turbidity changes, primary screen, E. coli filamentation inducer project, strain DRC41, OD650, 48 h (AID 1152).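 Also: E. coli MC1000 strain DRC41 lacking acrAB efflux pump and sulA.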 The following applies: E. coli DRC41 (acrAB sulA), higher = more signal, called active from +8 up or from −8 down.
Test [12] can be described thus: small-molecule binders of probe aLefty1, primary screen, biochemical, small-molecule microarray, 635/667 nm fluorescence (AID 1153).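 Also: score merges spot fluorescence with signal-to-noise ratio from the scanned slide images.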 The conditions noted are these: higher = more signal.
A short description of test [13]: PSAC antagonists in infected red cells, primary screen, cell-based, P. falciparum Indochina, OD700, 1 h (AID 1154). The following applies: P. falciparum Indochina infected RBC osmotic lysis, higher = more signal, called active from +8 up or from −8 down.
Test [14] can be described thus: PSAC antagonists in infected red cells, primary screen, cell-based, P. falciparum Indochina, OD700, 2 h (AID 1155).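 Also: lysis reports solute entry through the parasite surface anion channel PSAC; channel blockers reduce lysis of infected cells.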 The following applies: P. falciparum Indochina infected erythrocytes, osmotic lysis OD700; higher = more signal, called active from +8 up or from −8 down.
Test [15] is described as follows: osmotic lysis modulators in infected erythrocytes, primary screen, PSAC antagonist project, cell-based, P. falciparum Indochina, OD700, 3 h (AID 1156). The conditions noted are these: higher = more signal, called active from +8 up or from −8 down.
The nature of test [16]: PSAC antagonists in infected red cells, primary screen, cell-based, P. falciparum Indochina, OD700, 18 h (AID 1157). The conditions noted are these: P. falciparum Indochina infected erythrocytes, osmotic lysis OD700, 18 h; higher = more signal, called active from +8 up or from −8 down.
Test [17] is described as follows: modulators of S6 phosphorylation in cells, primary screen, cell-based, A549, cytoblot, luminescence, serum-stimulated (AID 1158).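 Also: serum-stimulated A549 lung adenocarcinoma cells; signal is phosphorylated S6 detected by cytoblot immunostaining with HRP secondary.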 The conditions noted are these: A549 phospho-S6 cytoblot, 5 h, higher = more signal.
Test [18] addresses NADPH oxidase 2 (Homo sapiens) (UniProt P04839). Briefly: NOX2-dependent H2O2 signal modulators, primary screen, NOX inhibitor project, cell-based, HEK293-NOX2, PMA-stimulated, Amplex Red fluorescence (AID 1159). Also: test concentration not given here. The following applies: 45 min, higher = more signal, called active from +8 up or from −8 down.
The target of test [19] is NADPH oxidase 4 (Homo sapiens) (UniProt Q9NPH5). Nature of the test: NOX4-dependent H2O2 signal modulators, primary screen, NOX inhibitor project, cell-based, HEK293-NOX4, tetracycline-induced, Amplex Red fluorescence (AID 1160). The conditions noted are these: 45 min, higher = more signal, called active from +8 up or from −8 down.
Test [20] concerns the target NADPH oxidase 5 (Homo sapiens) (UniProt Q96PH1). Briefly: NOX5-dependent H2O2 signal modulators, primary screen, NOX inhibitor project, cell-based, HEK293-NOX5, Amplex Red fluorescence (AID 1161). The following applies: HEK293-NOX5, ionomycin, 45 min, higher = more signal.

Active and inactive are the calls of the source. Unless noted, no rule for the calls is given here.

Sequence of Streptavidin (Streptomyces avidinii) (P22629 whole entry, looked up): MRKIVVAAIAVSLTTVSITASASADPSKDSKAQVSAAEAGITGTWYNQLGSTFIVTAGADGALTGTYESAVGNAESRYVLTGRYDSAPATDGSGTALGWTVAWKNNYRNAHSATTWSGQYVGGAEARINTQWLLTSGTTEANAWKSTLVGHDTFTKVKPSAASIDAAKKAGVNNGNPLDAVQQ
Sequence of NADPH oxidase 5 (Homo sapiens) (Q96PH1 whole entry, looked up): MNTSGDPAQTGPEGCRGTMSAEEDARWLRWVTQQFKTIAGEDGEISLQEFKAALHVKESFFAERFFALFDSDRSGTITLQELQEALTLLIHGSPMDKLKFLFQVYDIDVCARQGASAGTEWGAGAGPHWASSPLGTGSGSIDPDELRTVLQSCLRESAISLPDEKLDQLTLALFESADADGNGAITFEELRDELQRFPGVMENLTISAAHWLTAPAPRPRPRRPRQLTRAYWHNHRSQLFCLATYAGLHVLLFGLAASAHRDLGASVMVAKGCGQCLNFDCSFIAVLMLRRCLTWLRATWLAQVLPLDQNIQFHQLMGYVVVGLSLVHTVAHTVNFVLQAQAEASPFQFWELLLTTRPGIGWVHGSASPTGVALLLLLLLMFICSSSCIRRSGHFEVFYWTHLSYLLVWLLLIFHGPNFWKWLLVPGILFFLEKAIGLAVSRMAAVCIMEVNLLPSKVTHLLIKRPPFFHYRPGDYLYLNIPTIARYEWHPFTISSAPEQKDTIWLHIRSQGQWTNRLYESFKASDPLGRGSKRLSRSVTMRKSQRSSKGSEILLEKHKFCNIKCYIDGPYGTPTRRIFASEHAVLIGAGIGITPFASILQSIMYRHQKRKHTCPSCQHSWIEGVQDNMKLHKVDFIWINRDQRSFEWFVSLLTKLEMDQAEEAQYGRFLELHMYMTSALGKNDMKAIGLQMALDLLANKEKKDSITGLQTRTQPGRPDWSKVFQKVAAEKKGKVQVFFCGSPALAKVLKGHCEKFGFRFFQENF
Sequence of NADPH oxidase 4 (Homo sapiens) (Q9NPH5 whole entry, looked up): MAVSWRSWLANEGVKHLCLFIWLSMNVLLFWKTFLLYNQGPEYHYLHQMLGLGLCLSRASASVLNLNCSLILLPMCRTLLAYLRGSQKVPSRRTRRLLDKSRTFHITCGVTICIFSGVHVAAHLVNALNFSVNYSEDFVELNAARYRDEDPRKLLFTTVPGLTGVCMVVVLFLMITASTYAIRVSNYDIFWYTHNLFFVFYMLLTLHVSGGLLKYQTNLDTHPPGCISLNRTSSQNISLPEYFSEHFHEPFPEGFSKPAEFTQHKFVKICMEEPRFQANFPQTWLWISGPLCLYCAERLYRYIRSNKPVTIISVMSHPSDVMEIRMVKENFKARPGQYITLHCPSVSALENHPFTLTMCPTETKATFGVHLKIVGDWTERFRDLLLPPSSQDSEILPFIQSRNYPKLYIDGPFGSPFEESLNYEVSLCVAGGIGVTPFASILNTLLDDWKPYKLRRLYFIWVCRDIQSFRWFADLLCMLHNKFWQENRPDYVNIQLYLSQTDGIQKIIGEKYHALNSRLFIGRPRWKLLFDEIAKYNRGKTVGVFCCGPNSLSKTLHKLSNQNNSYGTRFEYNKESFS
Sequence of NADPH oxidase 2 (Homo sapiens) (P04839 whole entry, looked up): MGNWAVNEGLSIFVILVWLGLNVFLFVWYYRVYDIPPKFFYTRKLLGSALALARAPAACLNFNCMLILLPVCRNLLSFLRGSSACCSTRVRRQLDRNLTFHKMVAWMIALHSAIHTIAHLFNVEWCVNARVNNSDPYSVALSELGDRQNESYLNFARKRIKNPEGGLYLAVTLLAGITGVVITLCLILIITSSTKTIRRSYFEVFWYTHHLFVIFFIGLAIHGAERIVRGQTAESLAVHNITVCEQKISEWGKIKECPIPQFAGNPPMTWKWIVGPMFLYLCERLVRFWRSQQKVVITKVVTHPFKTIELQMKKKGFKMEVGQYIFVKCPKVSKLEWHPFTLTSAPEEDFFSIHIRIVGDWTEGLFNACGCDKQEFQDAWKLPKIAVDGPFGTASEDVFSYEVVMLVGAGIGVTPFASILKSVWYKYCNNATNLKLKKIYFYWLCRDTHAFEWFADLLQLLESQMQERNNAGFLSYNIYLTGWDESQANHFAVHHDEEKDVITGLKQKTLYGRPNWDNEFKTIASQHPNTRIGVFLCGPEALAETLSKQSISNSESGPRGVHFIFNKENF
Sequence of Torsin-1A (Homo sapiens) (O14656 whole entry, looked up): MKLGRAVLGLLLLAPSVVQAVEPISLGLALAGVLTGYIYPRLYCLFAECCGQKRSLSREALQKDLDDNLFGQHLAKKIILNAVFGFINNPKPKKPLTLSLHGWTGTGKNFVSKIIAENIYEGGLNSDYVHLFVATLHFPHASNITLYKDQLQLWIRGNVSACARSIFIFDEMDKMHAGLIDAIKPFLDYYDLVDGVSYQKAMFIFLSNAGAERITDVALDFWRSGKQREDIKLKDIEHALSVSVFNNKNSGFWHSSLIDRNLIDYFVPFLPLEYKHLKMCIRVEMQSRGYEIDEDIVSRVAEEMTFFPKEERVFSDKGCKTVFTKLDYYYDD

Regarding `CCN(CC)c1ccc(N2CC=CC34O[C@@H]5C=CCCOC(=O)C5[C@H]3C(=O)N(C(C)CO)[C@@H]4C2=O)cc1` (stereo not given in full), the composite z-score in test [1] is -0.188; in [6] it was -0.638; in test [7] it was 0.166; with Torsin-1A (Homo sapiens) [8] it was 0.0632; with Torsin-1A (Homo sapiens) [9], -0.194; in [10], 1.53. This compound also gave a composite z-score in test [12] of 0.138. Moreover, the z-score is 0.0396 (inactive) in test [2]; 1.25 (inactive) in test [3]; 1.01 (inactive) in test [4]; -0.0386 (inactive) in test [5]; -0.627 (inactive) in test [11]; 3.66 (inactive) in test [13]. Besides, the z-score in [14] was 0.493 (inactive); in test [15], 0.988 (inactive); in test [16], 0.353 (inactive); in [17], -0.465; in [18], -0.748 (inactive); in test [19] it was 0.447 (inactive). In test [20], this compound came in with a z-score of 0.772.
For `COCCOC(=O)N1C(=O)[C@@]2(c3cc(C#CCCO)ccc31)[C@H](c1ccccc1OCCO)N1[C@H](c3ccccc3)[C@H](c3ccccc3)OC(=O)[C@H]1[C@@H]2C(N)=O`, the composite z-score in [1] was 0.536; in [6], 0.508; in test [7], -0.226; in the test with Torsin-1A (Homo sapiens) [8], -0.0615; with Torsin-1A (Homo sapiens) [9], 0.172; in test [10] it was 1.97. The compound further registered a composite z-score in test [12] of -0.278. Moreover, the z-score in test [2] was -4.33 (inactive); in test [3], -0.441 (inactive); in test [4], 0.0653 (inactive); in test [5], 18.6 (active); in [11], 1.46 (inactive); in test [13], 20.3 (active). The z-score in [14] was 4.04 (inactive); in test [15], 0.633 (inactive); in [16] it was 0.934 (inactive); in test [17] it was 0.868; in test [18], 1.81 (inactive); in test [19] it was 0.552 (inactive). In [20], the z-score was -0.302.
For `O=C(NCc1ccccc1)[C@@H]1c2ccccc2C(=O)N(Cc2ccc(OC(F)(F)F)cc2)[C@H]1c1ccc(CO)cc1`, the composite z-score in test [1] is -0.134; in test [6] it was -0.756; in [7], 0.0102; with Torsin-1A (Homo sapiens) [8], 0.521; with Torsin-1A (Homo sapiens) [9] it was 0.162; in test [10], -0.493. The compound further displayed a composite z-score in test [12] of 0.656. For the same compound, the z-score was -0.495 (inactive) in [2]; 0.0274 (inactive) in test [3]; 0.208 (inactive) in test [4]; 0.129 (inactive) in test [5]; 0.39 (inactive) in test [11]; 3.9 (inactive) in test [13]. Besides, the z-score is 0.566 (inactive) in [14]; 1.56 (inactive) in test [15]; 0.158 (inactive) in test [16]; 0.503 in [17]; -3.06 (inactive) in test [18]; 0.263 (inactive) in test [19]. This compound showed a z-score in test [20] of 0.401.
Consider `CC(C)C[C@@H]1NC(=O)[C@@]23C(=O)N[C@@H](Cc4ccccc4)C2[C@H](C)[C@@]2(C)O[C@H]2C3/C=C/C/C=C\CNC(=O)CNC1=O` (stereo not given in full), for which the composite z-score in test [1] is -0.0717; in test [6] it was 0.228; in test [7], -0.179; with Torsin-1A (Homo sapiens) [8], -0.507; in the test with Torsin-1A (Homo sapiens) [9], 0.939; in test [10], 0.214. In [12], this compound showed a composite z-score of -0.0832. Also, the z-score is -1.91 (inactive) in [2]; 0.0738 (inactive) in test [3]; -1.05 (inactive) in [4]; -0.767 (inactive) in test [5]; -0.815 (inactive) in test [11]; 0.917 (inactive) in test [13]. The z-score in test [14] was 0.0107 (inactive); in [15], -0.023 (inactive); in test [16], 0.329 (inactive); in test [17] it was 0.208; in test [18], 1.82 (inactive); in test [19], 1.2 (inactive). Besides, the z-score in test [20] was -0.441.
